# According to PubChem BioAssay (NCATS):
# Records with an inconclusive call do not appear. Values without a mark were called inactive. Calls of active or inactive are those of the source. Calls come from the whole dose curve; as a rule, active = well fitted inhibition curve with a large enough effect; inconclusive = small, poorly fitted or top-dose-only effect; inactive = flat fitted curve, though single readings scatter.
# Test: Primary qHTS for inhibitors of nuclear receptor binding SET domain protein 2 (NSD2) in an isogenic RCH-ACV NSD2 p.E1099K mutant (9B) (AID 1645876); note: nearly all actives have a fitted effect of over 70% in size
# Conditions: RCH-ACV (leukaemia line) NSD2 E1099K (9B) viability, CellTiter-Glo, 72 h; series mostly up to 44.9 µM; activity change, negative = viability loss: at the top concentration
# % is set by controls: 0 for no effect and ±100 for the full control effect.
SMILES,"activity change, negative = viability loss",outcome
CC12CC(c3ccoc3)OC(=O)C1CCC1(C)C2CCC(O)C1(C)O (centres undefined),-11.8%,–
COc1ccc(O[C@@H]2O[C@H](CO)[C@@H](O)[C@H](O)[C@H]2O)cc1OC,-4.42%,–
C/C(=C\CO)CC/C=C(\C)C(=O)O[C@@H]1O[C@H](CO)[C@@H](O)[C@H](O)[C@H]1O,4.12%,–
C[C@@H]1O[C@@H](O[C@@H]2[C@@H](O)[C@H](O[C@@H]3[C@@H](O)[C@@H](O)[C@H](O[C@H]4[C@H](OC(=O)[C@]56CCC(C)(C)C[C@H]5C5=CCC7[C@@]8(C)C[C@H](O)[C@H](O[C@@H]9O[C@H](C(=O)O)[C@@H](O)[C@H](O)[C@H]9O)[C@@](C)(CO)C8[C@H](O)C[C@@]7(C)[C@]5(C)C[C@H]6O)O[C@@H](CO)[C@@H]4O)O[C@H]3C)OC[C@H]2O)[C@H](O)[C@H](O)[C@H]1O (some centres undefined),-3.74% [at 9.23 µM],–
COCC1OC(n2cnc3c(=O)[nH]cnc32)C(O)C1O (centres undefined),-4.51%,–
CC(C)CC[C@@H](O)[C@](C)(O)[C@H]1CC[C@@]2(O)C3=CC(=O)[C@@H]4C[C@@H](O)[C@@H](O)C[C@]4(C)[C@H]3CC[C@]12C,0.08%,–
COC(=O)c1cc(OC)cc(OC)c1C(=O)c1c(OC)cc2c(c1O)C1CCC(O)C(C)(O2)O1 (centres undefined),–,inactive [at 17.3 µM]
CC1CCC2C(C)(C)C(O)C(O)CC2(C)C12Cc1c(O)cc(CO)c(C=O)c1O2 (centres undefined),-26.4% [at 17.3 µM],–
C[C@@H]1C[C@@H](O)[C@@]23CO[C@]2(CO)CCC[C@@H]3[C@@]12C[C@@H](c1ccoc1)OC2=O,–,inactive
CC1CC2OCC3(O)CCC(O)C(C14CC(c1ccoc1)OC4=O)C23CO (centres undefined),3.95%,–
COc1cc(/C=C/C(=O)O[C@H]2C[C@@H]3C(C(=O)O)=CO[C@@H](O[C@@H]4O[C@H](CO)[C@@H](O)[C@H](O)[C@H]4O)[C@@H]3[C@H]2C)ccc1O,–,inactive [at 17.3 µM]
C[C@H]1[C@H](C)CC[C@]2(C(=O)O)CC[C@]3(C)C(=CCC4[C@@]5(C)C[C@@H](O)[C@H](O)C(C)(C)C5CC[C@]43C)[C@H]12 (some centres undefined),-7.06% [at 17.3 µM],–
CC1(C)C(=O)N2c3ccccc3C(O)(CC(C(=O)O)n3cnc4ccccc4c3=O)C2N1O (centres undefined),-10.6% [at 17.3 µM],–
O=C(O)Cc1cn([C@@H]2O[C@H](CO)[C@@H](O)[C@H](O)[C@H]2O[C@@H]2O[C@H](CO)[C@@H](O)[C@H](O)[C@H]2O)c2ccccc12,1.68% [at 17.3 µM],–
CC1(C)C[C@H](O)C[C@@]2(C)[C@H]1[C@H](O)C=C1COC(=O)[C@@]12O,-4.15%,–
CC1OC(O[C@H]2CC[C@@]3(C)C(CC[C@]4(C)C3CC=C3C5CC(C)(C)CC[C@]5(C(=O)OC5OC(CO)C(OC6OCC(OC7OCC(O)C(O)C7O)C(O)C6O)C(O)C5O)CC[C@]34C)C2(C)C)C(O)C(O)C1OC1OC(CO)C(O)C(OC2OC(CO)C(O)C(O)C2O)C1O (some centres undefined),-12.9% [at 9.23 µM],–
C[C@]1(O)CC[C@@H]2C(C(=O)O)=CO[C@@H](O[C@@H]3O[C@H](CO)[C@@H](O)[C@H](O)[C@H]3O)[C@@H]21,-2.78%,–
COC(=O)c1ccc(OC)cc1O[C@@H]1O[C@H](CO[C@@H]2OC[C@@H](O)[C@H](O)[C@H]2O)[C@@H](O)[C@H](O)[C@H]1O,–,inactive [at 17.3 µM]
CC1=CC23[C@H](C=C(C(=O)O)[C@@H]2COC(=O)[C@]3(O)CO)[C@@H]1C (some centres undefined),–,inactive
CC1=C2C[C@@]3(C)C(CCC[C@@H]3C)C(O)C2(O)OC1=O (some centres undefined),-21.2%,–

SMILES,"activity change, negative = viability loss",outcome
CC1(C)CC[C@]2(C(=O)O[C@@H]3O[C@H](CO)[C@@H](O)[C@H](O)[C@H]3O)CC[C@]3(C)C(=CCC4[C@@]5(C)CC[C@H](O[C@H]6O[C@H](CO)[C@@H](O)[C@H](O[C@@H]7O[C@H](CO)[C@@H](O)[C@H](O)[C@H]7O)[C@H]6O)C(C)(C)C5CC[C@]43C)[C@@H]2C1 (some centres undefined),3.49% [at 9.23 µM],–
O=C(O)CCc1c(C(=O)O)[nH]c2cc(Cl)cc(Cl)c12,-0.269% [at 17.3 µM],–
CC(=O)OC[C@]12[C@@H](OC(=O)c3ccoc3)C[C@@H]3[C@@H](OC(C)=O)[C@]1(OC3(C)C)[C@@](C)(O)C[C@H](OC(=O)c1ccoc1)[C@@H]2OC(=O)c1ccoc1,-13.3% [at 17.3 µM],–
C=C1C(O)C(O)C2(CC3C(C)=CCC4C(C)(C(=O)O)CCCC34C)OC2C1O (centres undefined),-14.9%,–
CC1=C[C@H](O)[C@H]2C(C)(C)CCC[C@]2(C)[C@@]1(O)CO,–,inactive
CC1(C)CC[C@]2(C(=O)O[C@@H]3O[C@H](CO[C@@H]4O[C@H](CO[C@@H]5O[C@H](CO)[C@H](O)[C@H](O)[C@H]5O)[C@@H](O)[C@H](O)[C@H]4O)[C@@H](O)[C@H](O[C@@H]4O[C@H](CO)[C@@H](O)[C@H](O)[C@H]4O)[C@H]3O)[C@H](O)C[C@]3(C)C(=CCC4[C@@]5(C)CC[C@H](O[C@@H]6OC[C@@H](O)[C@H](O)[C@H]6O)[C@@](C)(C(=O)O)C5CC[C@]43C)[C@@H]2C1 (some centres undefined),–,inactive [at 9.23 µM]
CC(=O)O[C@@H]1C(=O)C(C)=C(CCC(C)CC(=O)O)[C@@]2(C)CCCC(C)(C)C12 (some centres undefined),-12.1%,–
CC1(C)CC[C@]2(C(=O)O)CC[C@]3(C)C(=CCC4[C@@]5(C)C(=O)C[C@H](O)[C@@](C)(CO)C5CC[C@]43C)[C@@H]2C1 (some centres undefined),3.87% [at 17.3 µM],–
NC[C@@H]1O[C@@H](O[C@@H]2[C@@H](O[C@@H]3O[C@H](CO)[C@@H](O)[C@H]3O)[C@H](O)[C@@H](N)C[C@H]2N)[C@@H](N)[C@H](O)[C@H]1O,4.31% [at 9.23 µM],–
NC1(c2ccc(NC(=O)c3ccnc(-c4cc(C(=O)O)ccn4)c3)cc2)CC1,–,inactive
CC(/C=C/C=C(\C)C(=O)O[C@@H]1O[C@H](CO[C@@H]2O[C@H](CO)[C@@H](O)[C@H](O)[C@H]2O)[C@@H](O)[C@H](O)[C@H]1O)=C\C=C\C=C(C)\C=C\C=C(/C)C(=O)O[C@@H]1C[C@](O)(C(=O)O)C[C@@H](O)[C@H]1OC(=O)/C=C/c1ccc(O)c(O)c1,-6.13% [at 9.23 µM],–
CC(C)(O)C1CCC2(C)CCCC(C)(O)C2C1 (centres undefined),-15.2%,–
C[C@@H]1O[C@@H](O[C@H]2[C@H](OC(=O)[C@]34CCC(C)(C)C[C@H]3C3=CCC5[C@@]6(C)C[C@@H](O)[C@@H](O)[C@@](C)(CO)C6[C@H](O)C[C@@]5(C)[C@]3(C)CC4)OC[C@H](O)[C@@H]2O)[C@H](O)[C@H](O)[C@H]1O[C@@H]1OC[C@@H](O)[C@H](O[C@H]2O[C@H](C)[C@@H](O)[C@H](O)[C@@H]2O)[C@H]1O (some centres undefined),-2.76% [at 9.23 µM],–
CC(C)[C@@H](C(=O)O)N1Cc2c(cc(O)c3c2O[C@]2(C3)[C@H](C)CCC3C(C)(C)[C@H](O)[C@H](O)C[C@@]32C)C1=O (some centres undefined),1.04% [at 17.3 µM],–
Cc1cc(CO)c(O)c(C(=O)CC2CC(=O)NC(=O)C2)c1,-6.64%,–
C=C(COC(=O)C(C)C)C1Oc2cc(C(C)=O)ccc2C1OC(=O)C(C)C (centres undefined),-8%,–
C[C@@H]1CC[C@]2(C(=O)O)CC[C@]3(C)C(=CCC4[C@@]5(C)C[C@@H](O)[C@H](O)[C@@](C)(CO)C5CC[C@]43C)C2[C@H]1C (some centres undefined),2.99% [at 17.3 µM],–
CC(C)=CCC[C@](C)(O[C@@H]1O[C@H](CO)[C@@H](O)[C@H](O)[C@H]1O)[C@H]1CC[C@]2(C)[C@@H]1[C@H](O)CC1[C@@]3(C)CC[C@H](O)C(C)(C)C3[C@@H](O[C@@H]3O[C@H](CO)[C@@H](O)[C@H](O)[C@H]3O[C@@H]3O[C@@H](C)[C@H](O)[C@@H](O)[C@H]3O)C[C@]12C (some centres undefined),-2.5% [at 9.23 µM],–
C[C@@H]1O[C@@H](OC2C(CO)OC(OCC3OC(OC(=O)[C@]45CCC(C)(C)CC4C4=CCC6[C@@]7(C)CC[C@@H](O)[C@](C)(C(=O)O)C7CC[C@@]6(C)[C@]4(C)CC5)C(O)C(O)C3O)C(O)C2O)[C@H](O)[C@H](O)[C@H]1O (some centres undefined),0.361% [at 9.23 µM],–
